AC50 and outcome data for 2 compounds are collected here from PubChem BioAssay (EPA / NIEHS).

Where “and” joins values, the source holds several entries; their conditions need not be identical. Identical values can stand only once. Records with an inconclusive call do not appear. Calls of active or inactive are those of the source. How the source made its calls, unless noted: active means hit-call score of the fitted dose curve at least 0.9, where 1 is the maximum; inconclusive means response in the unintended direction; inactive means score below 0.9.

Test [1] addresses zebrafish Estrogen Receptor (ER1), esr1 (gene 259252) (UniProt P57717). In words: ATG_zfER1_XSP2: Attagene TRANS-FACTORIAL Multi-Species (XSP2) HepG2 Assay for zebrafish Estrogen Receptor (ER1) (AID 2283816). Put shortly: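 HepG2 cells transiently transfected with a GAL4-UAS reporter and a chimeric zebrafish ER1-Gal4 construct, dosed 24 h. Reporter mRNA quantified by RT-PCR, labelling, HpaI digestion and capillary electrophoresis, relative to DMSO.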

The target in test [2] is chicken Estrogen Receptor (ERa), ESR1 (gene 396099) (UniProt P06212). The test is described as follows: ATG_chERa_XSP2: Attagene TRANS-FACTORIAL Multi-Species (XSP2) HepG2 Assay for chicken Estrogen Receptor (ERa) (AID 2283817).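 Further: actives raise reporter signal above DMSO so AC50 reflects ER activation.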 In outline: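 Transient MRTU transfection of HepG2 → 24 h chemical dosing → TriZol RNA, oligo(dT) RT → PCR, 6-FAM primer extension, HpaI digest → CE quantitation of chicken ERa-Gal4-driven reporter mRNA. Positive direction vs DMSO.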

The subject of test [3] is zebrafish Estrogen Receptor (ER2a), gene 317734. In words: ATG_zfER2a_XSP2: Attagene TRANS-FACTORIAL Multi-Species (XSP2) HepG2 Assay for zebrafish Estrogen Receptor (ER2a) (AID 2283818).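 Further: hits raise reporter mRNA so AC50 reflects activation of zebrafish ER2a.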 Put shortly: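 HepG2 cells transiently transfected with GAL4-UAS reporter units and chimeric zebrafish ER2a-Gal4, exposed 24 h; medium contains 3 nM 6-alpha-fluorotestosterone and 1.5 nM norgestrel. Reporter mRNA quantified by RT-PCR, HpaI digestion, capillary electrophoresis; gain versus DMSO.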

In test [4] the test system is frog Estrogen Receptor (ER), gene 398734. The test is described as follows: ATG_frER1_XSP2: Attagene TRANS-FACTORIAL Multi-Species (XSP2) HepG2 Assay for frog Estrogen Receptor (ER) (AID 2283821).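 Further: hits raise reporter mRNA above DMSO baseline so potency means agonist or activator.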 In outline: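 Steps: transfect HepG2 with multiple reporter transcription units; treat with chemical for 24 h; isolate RNA, reverse-transcribe, PCR-amplify, label with 6-FAM, digest with HpaI; resolve fragments by capillary electrophoresis. Signal is scored against DMSO.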

Test [5] has as its system zebrafish Estrogen Receptor (ER2b), gene 317733. In words: ATG_zfER2b_XSP2: Attagene TRANS-FACTORIAL Multi-Species (XSP2) HepG2 Assay for zebrafish Estrogen Receptor (ER2b) (AID 2283823).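 Further: fitted upward as reporter gain over DMSO so potency reflects activation.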 Put shortly: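 In this multiplexed trans-activation format, HepG2 cells expressing exogenous NR-Gal4 fusions drive GAL4-UAS reporters. Exposure lasts 24 h, and reporter mRNA induction is read by RT-PCR with capillary electrophoresis detection.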

Test [6] deals with frog Estrogen Receptor (ER2), gene 100174814. In words: ATG_frER2_XSP2: Attagene TRANS-FACTORIAL Multi-Species (XSP2) HepG2 Assay for frog Estrogen Receptor (ER2) (AID 2283828). In outline:
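Multiplexed transactivation in HepG2: frog estrogen receptor fused to Gal4 drives a UAS reporter. Signal is reporter mRNA after 24 h treatment.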

Test [7] concerns the target Peroxisome proliferator-activated receptor gamma (Homo sapiens) (UniProt P37231). In words: ATG_hPPARg_XSP2: Attagene TRANS-FACTORIAL Multi-Species (XSP2) HepG2 Assay for human Peroxisome Proliferator-activated Receptor gamma (PPARg) (AID 2283829).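 Further: actives raise reporter mRNA above DMSO so AC50 reflects PPARg activation.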 In outline: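 Multiplexed transactivation in transfected HepG2 liver cells. Gal4-chimeric receptor activity reported as induced reporter transcript after 24 h.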

Test [8] concerns the target Nuclear receptor subfamily 1 group I member 2 (Mus musculus) (UniProt O54915). In words: ATG_mPXR_XSP2: Attagene TRANS-FACTORIAL Multi-Species (XSP1) HepG2 Assay for mouse Pregnane X Receptor (PXR) (AID 2283831). Put shortly: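 Human liver HepG2 cells expressing exogenous receptor-GAL4 chimeras were exposed to test chemicals for 24 h. Induction of reporter mRNA was scored as gain of fluorescence signal over DMSO controls.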

For test [9], the system named is zebrafish Peroxisome Proliferator-activated Receptor gamma (PPARg), gene 557037. In words: ATG_zfPPARg_XSP2: Attagene TRANS-FACTORIAL Multi-Species (XSP2) HepG2 Assay for zebrafish Peroxisome Proliferator-activated Receptor gamma (PPARg) (AID 2283833).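 Further: reporter mRNA from a zebrafish PPARg GAL4 chimera measured by RT-PCR and capillary electrophoresis; actives increase reporter signal over DMSO so AC50 reflects activation.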 Put shortly:
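Cell-based transactivation of a chimeric zebrafish PPARg-GAL4 receptor was assessed in transiently transfected HepG2 cells after 24 h of treatment. Reporter mRNA induction, detected fluorescently after RT-PCR, was analysed in the positive direction against DMSO.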

Test [10] concerns turtle Thyroid Hormone Receptor, alpha (TRa), gene 101949057. In words: ATG_trTRa_XSP2: Attagene TRANS-FACTORIAL Multi-Species (XSP1) HepG2 Assay for turtle Thyroid Hormone Receptor, alpha (TRa) (AID 2283834).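 Further: hits raise reporter mRNA over the DMSO baseline so AC50 marks activators.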 In outline:
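Gain-of-signal reporter transcription measured in transiently transfected HepG2 at 24 h post-dose. Fluorescent RT-PCR products were resolved by capillary electrophoresis and compared with DMSO vehicle.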

Test [11] is described as follows: ATG_M_61_XSP2: Attagene TRANS-FACTORIAL Multi-Species (XSP2) HepG2 Assay for M61 Transcription Factor (Internal Marker) (AID 2283835; active means hit-call score of the fitted dose curve at least 0.9, where 1 is the maximum; inactive means score below 0.9;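 further: reporter mRNA of an internal background marker read by RT-PCR and capillary electrophoresis; active means a rise in signal above the DMSO baseline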). Put shortly:
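First, HepG2 cells are transfected with reporter units under GAL4-UAS control. Next, chemicals are applied for 24 h. Then total RNA is reverse-transcribed, amplified, fluorescently labelled and sized by capillary electrophoresis, with gain of signal scored against DMSO.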

Test [12] addresses zebrafish Thyroid Hormone Receptor beta (TRb), thrb (gene 30607) (UniProt Q9PVE4). The test is described as follows: ATG_zfTRb_XSP2: Attagene TRANS-FACTORIAL Multi-Species (XSP1) HepG2 Assay for zebrafish Thyroid Hormone Receptor beta (TRb) (AID 2283836). In outline:
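HepG2 cells transiently transfected with chimeric zebrafish TRb-GAL4 reporter units, dosed 24 h with 3 nM 6-alpha-fluorotestosterone and 1.5 nM norgestrel present. Reporter mRNA quantified by RT-PCR and capillary electrophoresis; gain fitted against DMSO.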

Test [13] in a line: ATG_XTT_Cytotoxicity_XSP2: Cytotoxicity Assessment in the Attagene TRANS-FACTORIAL Multi-Species (XSP2) HepG2 Assay (AID 2283837). In outline: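 HepG2 cells, transiently transfected with multiple reporter constructs, exposed to chemical for 24 h. Cell number assessed with XTT fluorescence read-out; loss of signal fitted relative to DMSO.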
For test [14], the target named is human Thyroid hormone Receptor alpha (TRa), THRA (gene 7067) (UniProt P10827). The test is described as follows: ATG_hTRa_XSP2: Attagene TRANS-FACTORIAL Multi-Species (XSP2) HepG2 Assay for human Thyroid hormone Receptor alpha (TRa) (AID 2283838). In outline: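 HepG2 cells were transiently transfected with GAL4-UAS reporter units for chimeric human TRa-Gal4 and dosed for 24 hours, with 3 nM 6-alpha-fluorotestosterone and 1.5 nM norgestrel present. Reporter mRNA was quantified by RT-PCR, FAM labelling and capillary electrophoresis, with gain of signal fitted versus DMSO.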

Test [15] has as its target frog Thyroid hormone Receptor alpha (TRa), thra-a (gene 397942) (UniProt P15204). The test is described as follows: ATG_frTRa_XSP2: Attagene TRANS-FACTORIAL Multi-Species (XSP2) HepG2 Assay for frog Thyroid hormone Receptor alpha (TRa) (AID 2283839). Put shortly: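 Frog thyroid receptor alpha was tested as an exogenous NR-Gal4 fusion in transiently transfected HepG2 cells. After 24 h chemical treatment, reporter mRNA induction was quantified by RT-PCR and capillary electrophoresis, with gain-of-signal analysed relative to DMSO.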

Test [16] has as its target human Thyroid hormone Receptor beta (TRb), THRB (gene 7068) (UniProt P10828). In words: ATG_hTRb_XSP2: Attagene TRANS-FACTORIAL Multi-Species (XSP2) HepG2 Assay for human Thyroid hormone Receptor beta (TRb) (AID 2283840).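 Further: actives raise reporter mRNA so potency reflects agonist-like gain of signal.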 Put shortly:
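In this cell-based multiplex, HepG2 liver cells carrying transfected GAL4-UAS reporter constructs are exposed to chemical for 24 hours, then reporter transcripts are measured by RT-PCR with capillary electrophoresis, scored as gain of signal against DMSO.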

The target of another test is Caspase-3 (Homo sapiens) (UniProt P42574). In words: NVS_ENZ_hCASP3: NovaScreen (NVS) Enzymatic Assay for human Caspase 3 (CASP3) (AID 2283139). Put shortly:
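Recombinant human caspase-3 from E. coli with a fluorogenic substrate, read by fluorescence 1 h after dosing. Primary screen in duplicate at 25 uM. Actives (for example ≥30% inhibition) rerun as concentration-response up to 50 uM.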

In test [17] the target is human Phosphodiesterase 5 (PDE5), PDE5A (gene 8654) (UniProt O76074). The test is described as follows: NVS_ENZ_hPDE5: NovaScreen (NVS) Enzymatic Assay for human Phosphodiesterase 5 (PDE5) (AID 2283194). In outline: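 Recombinant human PDE5 with specific substrate, read 1 h after dosing by fluorescence with electrophoretic mobility-shift separation of substrate and product. Initial single-concentration duplicate screen at 25 uM, actives followed in concentration series; loss of activity versus DMSO.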

Read-out in test [18]: Tumor necrosis factor receptor superfamily member 6 (Homo sapiens) (UniProt P25445)
The test is described as follows: LTEA_HepaRG_FAS: Life Technologies and Expression Analysis (LTEA) Assay for Fas cell surface death receptor (FAS) using HepaRG (AID 2283447; active means hit-call score of the fitted dose curve at least 0.9, where 1 is the maximum; inactive means score below 0.9). To be noted: mRNA level, 48 h; actives raise or lower the signal. Put shortly: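 FAS transcript level was measured by TaqMan qRT-PCR against three housekeeping genes after 48 h chemical exposure. Cells were HepaRG, 0.5% DMSO vehicle, with a top concentration of 100 uM and half-log dilutions over eight points, in duplicate.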

Read-out in test [19]: Fatty acid synthase (Homo sapiens) (UniProt P49327)
In words: LTEA_HepaRG_FASN: Life Technologies and Expression Analysis (LTEA) Assay for Fatty Acid Synthase (FASN) using HepaRG (AID 2283448; active means hit-call score of the fitted dose curve at least 0.9, where 1 is the maximum; inactive means score below 0.9). To be noted: mRNA level, 48 h; actives raise or lower the signal. In outline:
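Differentiated HepaRG cells in serum-free induction medium exposed 48 h in duplicate to eight half-log concentrations, top 100 uM, 0.5% DMSO. FASN mRNA by qRT-PCR normalised to ACTB, GAPDH, POLR2A; bidirectional fit versus DMSO.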

Nuclear receptor subfamily 1 group I member 2 (Mus musculus), sequence (O54915 whole entry, looked up, the tested form may be a part): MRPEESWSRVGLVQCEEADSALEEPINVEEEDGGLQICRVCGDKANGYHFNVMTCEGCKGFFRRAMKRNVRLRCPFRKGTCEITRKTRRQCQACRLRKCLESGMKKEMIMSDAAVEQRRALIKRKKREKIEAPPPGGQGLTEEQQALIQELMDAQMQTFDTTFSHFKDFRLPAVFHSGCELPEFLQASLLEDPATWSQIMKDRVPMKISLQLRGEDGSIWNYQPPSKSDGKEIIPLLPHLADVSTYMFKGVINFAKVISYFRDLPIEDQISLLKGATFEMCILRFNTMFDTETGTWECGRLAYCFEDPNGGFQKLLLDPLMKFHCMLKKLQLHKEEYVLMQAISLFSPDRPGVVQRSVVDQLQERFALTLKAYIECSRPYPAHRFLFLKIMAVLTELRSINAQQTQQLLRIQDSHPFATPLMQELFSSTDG
human Thyroid hormone Receptor beta (TRb), THRB (gene 7068), sequence (P10828 whole entry, looked up, the tested form may be a part): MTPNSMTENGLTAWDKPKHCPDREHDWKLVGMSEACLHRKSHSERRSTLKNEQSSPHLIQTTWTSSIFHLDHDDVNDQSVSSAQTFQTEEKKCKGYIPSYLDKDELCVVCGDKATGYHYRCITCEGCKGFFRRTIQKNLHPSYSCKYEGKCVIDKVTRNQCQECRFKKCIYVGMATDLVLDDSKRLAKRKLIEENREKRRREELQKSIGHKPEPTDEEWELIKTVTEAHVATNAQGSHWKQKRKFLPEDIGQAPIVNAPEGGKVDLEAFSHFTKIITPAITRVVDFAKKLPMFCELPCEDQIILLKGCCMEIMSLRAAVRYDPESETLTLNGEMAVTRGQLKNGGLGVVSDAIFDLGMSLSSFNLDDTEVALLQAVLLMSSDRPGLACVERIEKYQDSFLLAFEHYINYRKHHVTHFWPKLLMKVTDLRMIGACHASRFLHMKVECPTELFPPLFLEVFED
zebrafish Estrogen Receptor (ER1), esr1 (gene 259252), sequence (P57717 whole entry, looked up, the tested form may be a part): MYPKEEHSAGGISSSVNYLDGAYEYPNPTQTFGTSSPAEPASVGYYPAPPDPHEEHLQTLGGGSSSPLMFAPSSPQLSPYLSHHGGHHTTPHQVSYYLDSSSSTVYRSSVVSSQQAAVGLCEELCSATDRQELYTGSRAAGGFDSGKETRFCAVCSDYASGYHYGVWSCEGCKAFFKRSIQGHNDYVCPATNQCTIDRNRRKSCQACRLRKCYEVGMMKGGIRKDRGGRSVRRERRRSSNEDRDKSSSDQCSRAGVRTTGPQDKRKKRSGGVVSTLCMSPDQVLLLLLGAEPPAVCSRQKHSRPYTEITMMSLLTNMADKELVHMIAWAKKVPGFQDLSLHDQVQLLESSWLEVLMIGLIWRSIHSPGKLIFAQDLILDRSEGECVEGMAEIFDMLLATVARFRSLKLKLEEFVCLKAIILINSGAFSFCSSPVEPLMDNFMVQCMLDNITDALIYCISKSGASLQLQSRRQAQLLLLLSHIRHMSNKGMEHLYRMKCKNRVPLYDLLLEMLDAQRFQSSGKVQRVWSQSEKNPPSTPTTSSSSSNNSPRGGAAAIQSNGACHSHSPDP
Peroxisome proliferator-activated receptor gamma (Homo sapiens), sequence (P37231 whole entry, looked up, the tested form may be a part): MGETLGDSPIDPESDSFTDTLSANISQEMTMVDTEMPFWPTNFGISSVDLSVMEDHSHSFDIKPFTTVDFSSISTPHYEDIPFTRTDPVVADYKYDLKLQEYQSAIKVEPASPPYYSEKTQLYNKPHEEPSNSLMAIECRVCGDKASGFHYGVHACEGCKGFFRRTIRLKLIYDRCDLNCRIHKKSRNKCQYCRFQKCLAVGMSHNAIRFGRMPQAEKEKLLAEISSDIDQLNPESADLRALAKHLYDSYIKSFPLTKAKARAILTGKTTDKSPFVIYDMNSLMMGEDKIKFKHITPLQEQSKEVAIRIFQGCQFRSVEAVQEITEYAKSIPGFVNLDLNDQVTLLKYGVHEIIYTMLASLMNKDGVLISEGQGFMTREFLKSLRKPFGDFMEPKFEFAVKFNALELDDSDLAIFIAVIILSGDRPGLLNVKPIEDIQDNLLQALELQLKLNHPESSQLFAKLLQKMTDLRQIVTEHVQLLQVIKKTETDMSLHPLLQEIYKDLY
human Thyroid hormone Receptor alpha (TRa), THRA (gene 7067), sequence (P10827 whole entry, looked up, the tested form may be a part): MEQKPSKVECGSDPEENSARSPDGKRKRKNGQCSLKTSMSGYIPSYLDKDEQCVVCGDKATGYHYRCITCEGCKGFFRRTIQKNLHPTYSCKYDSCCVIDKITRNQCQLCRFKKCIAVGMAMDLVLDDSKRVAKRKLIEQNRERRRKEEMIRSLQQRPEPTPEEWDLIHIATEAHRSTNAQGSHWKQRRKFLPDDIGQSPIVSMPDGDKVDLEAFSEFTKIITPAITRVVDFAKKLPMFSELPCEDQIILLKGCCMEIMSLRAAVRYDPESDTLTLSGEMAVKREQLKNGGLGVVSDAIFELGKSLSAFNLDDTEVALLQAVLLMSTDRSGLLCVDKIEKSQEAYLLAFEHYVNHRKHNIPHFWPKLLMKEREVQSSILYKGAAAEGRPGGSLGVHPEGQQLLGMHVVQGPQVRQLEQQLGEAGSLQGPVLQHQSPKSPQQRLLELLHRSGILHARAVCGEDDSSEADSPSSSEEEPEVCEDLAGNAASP
chicken Estrogen Receptor (ERa), ESR1 (gene 396099), sequence (P06212 whole entry, looked up, the tested form may be a part): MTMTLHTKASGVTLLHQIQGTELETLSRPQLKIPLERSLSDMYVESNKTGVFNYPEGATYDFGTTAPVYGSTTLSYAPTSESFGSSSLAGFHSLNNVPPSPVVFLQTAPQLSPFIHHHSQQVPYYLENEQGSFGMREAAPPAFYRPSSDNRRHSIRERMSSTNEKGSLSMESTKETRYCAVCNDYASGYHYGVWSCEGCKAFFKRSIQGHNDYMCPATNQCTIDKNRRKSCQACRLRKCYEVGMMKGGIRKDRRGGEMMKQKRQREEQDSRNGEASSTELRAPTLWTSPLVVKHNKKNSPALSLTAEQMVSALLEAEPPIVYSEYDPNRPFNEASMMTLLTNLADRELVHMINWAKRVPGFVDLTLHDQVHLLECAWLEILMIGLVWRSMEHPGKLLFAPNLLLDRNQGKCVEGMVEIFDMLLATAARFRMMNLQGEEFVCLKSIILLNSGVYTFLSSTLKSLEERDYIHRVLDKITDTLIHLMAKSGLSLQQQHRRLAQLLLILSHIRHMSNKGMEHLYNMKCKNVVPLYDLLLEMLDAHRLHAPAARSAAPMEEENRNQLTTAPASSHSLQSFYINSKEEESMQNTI
frog Thyroid hormone Receptor alpha (TRa), thra-a (gene 397942), sequence (P15204 whole entry, looked up, the tested form may be a part): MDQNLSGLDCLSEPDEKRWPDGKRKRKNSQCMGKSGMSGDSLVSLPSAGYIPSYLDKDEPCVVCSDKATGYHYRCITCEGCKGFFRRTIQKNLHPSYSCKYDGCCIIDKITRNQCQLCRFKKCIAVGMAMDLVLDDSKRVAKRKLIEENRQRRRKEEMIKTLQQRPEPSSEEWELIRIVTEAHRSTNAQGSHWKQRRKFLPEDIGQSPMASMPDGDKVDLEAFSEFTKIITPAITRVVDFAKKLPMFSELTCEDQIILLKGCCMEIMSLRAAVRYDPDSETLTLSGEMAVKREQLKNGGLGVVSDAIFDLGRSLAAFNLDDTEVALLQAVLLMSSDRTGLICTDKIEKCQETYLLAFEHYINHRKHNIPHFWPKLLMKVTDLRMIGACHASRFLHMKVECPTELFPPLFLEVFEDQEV
zebrafish Thyroid Hormone Receptor beta (TRb), thrb (gene 30607), sequence (Q9PVE4 whole entry, looked up, the tested form may be a part): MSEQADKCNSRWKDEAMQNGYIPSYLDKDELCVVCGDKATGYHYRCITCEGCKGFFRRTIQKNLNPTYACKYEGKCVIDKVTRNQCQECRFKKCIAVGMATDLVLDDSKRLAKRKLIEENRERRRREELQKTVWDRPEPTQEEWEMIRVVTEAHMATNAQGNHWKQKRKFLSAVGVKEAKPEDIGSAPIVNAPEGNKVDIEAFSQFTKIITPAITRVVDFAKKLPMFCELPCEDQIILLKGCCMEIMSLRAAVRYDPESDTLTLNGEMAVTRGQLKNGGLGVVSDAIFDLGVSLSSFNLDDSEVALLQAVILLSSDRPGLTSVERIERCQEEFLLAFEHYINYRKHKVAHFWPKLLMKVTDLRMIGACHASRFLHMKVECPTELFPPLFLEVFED
Caspase-3 (Homo sapiens), sequence (P42574 whole entry, looked up): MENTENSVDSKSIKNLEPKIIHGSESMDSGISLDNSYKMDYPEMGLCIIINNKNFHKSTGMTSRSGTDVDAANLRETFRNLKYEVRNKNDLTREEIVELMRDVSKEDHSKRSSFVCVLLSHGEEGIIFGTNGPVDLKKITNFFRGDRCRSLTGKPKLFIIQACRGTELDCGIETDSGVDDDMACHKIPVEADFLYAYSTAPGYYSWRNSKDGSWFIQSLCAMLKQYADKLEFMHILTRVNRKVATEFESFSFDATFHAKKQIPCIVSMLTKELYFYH

Turning to `Cc1cc(O)cc(C)c1Cl`, the concentration at half-maximal activity (AC50) was 76 µM (active) and 29.7 µM (active) in [1]; 24.2 µM (active) and 31.7 µM (active) in [2]; 100 µM (active) and 23.8 µM (active) in test [3]; 66.8 µM (active) and 26.3 µM (active) in test [4]; 68.1 µM (active) and 34.5 µM (active) in test [5]; 29.3 µM (active) and 19.5 µM (active) in [6]. Further, the half-maximal activity concentration (AC50) in [7] was 48.2 µM (active) and 63.3 µM (active). Further, the outcome in test [8], in test [9], in test [10], in test [11], in test [12] and in test [13] was inactive. The result in test [14], in [15] and in [16] was inactive.
Turning to `CCC(C)=NO`, the result (with Caspase-3 (Homo sapiens); in test [17]; in test [18]; in test [19]) was inactive.
